Compound activity from PubChem BioAssay.
SW480 rerep: A quantitative high throughput screen for small molecules that induce DNA re-replication in SW480 colon adenocarcinoma cells; SW480 DNA re-replication, Hoechst DNA content imaging, 48 h; Potency, µM (doses to about 46.1 µM), without a hit: at the top dose re-replication activation, actives largely listed as activators; hit rate 1.8% among 340,000; note: potency is the fitted concentration of half-maximal effect; % of control where 0% means no effect; nearly all actives have a fitted effect of over 55% in size
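Compounds, transferred as 23 nL by pin tool, were incubated with cells for 48 hr; DNA content per nucleus was then quantified by Hoechst staining and fluorescence plate imaging.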
MCF10A rereplic: A quantitative high throughput screen for small molecules that induce DNA re-replication in MCF 10a normal breast cells; MCF 10A DNA re-replication, Hoechst nuclear intensity, 48 h; Potency, µM (titrated, usually from 46.1 µM), for inactives: at the top dose activity, positive = re-replication, most hits filed as activators; hit rate 2.9% among 350,000; AID 624296, 2012; note: potency is the fitted concentration of half-maximal effect; % of control where 0% means no effect; nearly all actives have a fitted effect of over 50% in size
RORgamma inh: qHTS for inhibitors of ROR gamma transcriptional activity; Nuclear receptor ROR-gamma (Mus musculus), P51450; Drosophila S2 Gal4-RORgamma UAS-luciferase reporter, 20 h; Potency, µM (highest dose often 53.6 µM), without a hit: at the highest dose activity change, negative = inhibition, hits mostly inhibitors; hit rate 5.4% among 310,000; note: potency is the fitted concentration of half-maximal effect; % is set by controls: 0 for no effect and ±100 for the full control effect; nearly all actives have a fitted effect of over 60% in size
Target sequence (P51450 whole entry, looked up, the tested form may be a part): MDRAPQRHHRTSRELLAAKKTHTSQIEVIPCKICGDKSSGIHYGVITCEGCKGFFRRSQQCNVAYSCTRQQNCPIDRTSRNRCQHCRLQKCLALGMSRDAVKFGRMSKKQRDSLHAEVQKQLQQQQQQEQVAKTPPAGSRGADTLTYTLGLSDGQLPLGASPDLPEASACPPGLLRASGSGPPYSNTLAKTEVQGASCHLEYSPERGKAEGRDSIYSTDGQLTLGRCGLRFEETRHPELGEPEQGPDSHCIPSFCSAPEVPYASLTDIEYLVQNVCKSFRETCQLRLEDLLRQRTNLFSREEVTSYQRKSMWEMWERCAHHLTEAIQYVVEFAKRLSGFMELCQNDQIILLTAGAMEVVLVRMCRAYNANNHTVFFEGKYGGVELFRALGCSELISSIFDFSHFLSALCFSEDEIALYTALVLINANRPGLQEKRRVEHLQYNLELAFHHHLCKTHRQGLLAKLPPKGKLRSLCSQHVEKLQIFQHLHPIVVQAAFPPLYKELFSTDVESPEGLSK
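ROR gamma transcriptional activity was tracked as Gal4-UAS luciferase output in stably transfected Drosophila Schneider cells, with compound added 1 hr before 700 uM copper sulfate induction and a 20 hr ambient-temperature incubation.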
IL1B secr inh: qHTS for Inhibitors of Inflammasome Signaling: IL-1-beta AlphaLISA Primary Screen; THP-1 LPS/ATP IL-1B secretion, AlphaLISA, 16 h; hits give low values; hit rate 4.7% among 360,000; activity change, % at 57.5 µM; AID 743279, 2014; in the data active = activity change below about -50%; inconclusive = mostly about -30% to -49%; note: % is set by controls: 0 for no effect and ±100 for the full control effect
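THP-1 cells pretreated 1 hr with compounds (up to 57.5 uM final), then stimulated with LPS (250 ng/mL final) plus ATP (1.25 mM final); secreted IL-1B measured by AlphaLISA after 16 hr, decreased signal indicating inhibition.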
VP16 counter: VP16 counterscreen qHTS for inhibitors of ROR gamma transcriptional activity; AID 2546, 2010; Potency, µM (doses to about 53.6 µM), for the others: top-dose activity, negative = inhibition, actives largely listed as inhibitors; hit rate 3.5% among 310,000; Drosophila S2 Gal4-VP16 UAS-luciferase, luminescence, 20 h;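 note: Gal4-VP16 expression switched on by copper sulfate through the metallothionein promoter; potency is the fitted concentration of half-maximal effect; % is set by controls: 0 for no effect and ±100 for the full control effect; nearly all actives have a fitted effect of over 50% in size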
An asterisk follows results filed as active; i = inactive; u = inconclusive; x = no result shown; [ ] = dose if it differs, or a comment. Only some compounds are listed: those with a hit (about 11% of all), similar ones and a draw of the others. Unless noted, calls come from the whole dose curve; as a rule, active = well fitted curve in the direction sought with a large enough effect; inconclusive = small, poorly fitted or top-dose-only effect, or another doubt; inactive = no such curve, though single readings can be large; an effect the other way counts as inactive or inconclusive.

SMILES	SW480 rerep	MCF10A rereplic	RORgamma inh	IL1B secr inh	VP16 counter
O=C(Cn1ccccc1=S)c1ccc(Cl)c(Cl)c1	u	16%	x	-81*	x
C=C1C(=O)O[C@@H]2[C@H]1CC[C@H](C)[C@]1(O)CCC(=O)[C@@]21C	u	23µM*	-43%	-69*	u
COc1ccc(CNS(=O)(=O)c2ccc(F)c(C(=O)Nc3ccc(OC)cc3)c2)cc1	2%	-3%	17%	13	-5%
O=C(C[N+]1(CC#Cc2ccccc2)CCCCC1)c1ccccc1	3%	-9%	1%	-21	3%
Cc1cc(Br)c(S(=O)(=O)n2nnc3ccccc32)cc1C	u	10µM*	-36%	13	-9%
Cc1cc2n(n1)C(c1ccccc1)Nc1ccccc1-2 (stereo not given)	-3%	10%	38%[0.365 µM]	28	x
CCN(CC)CCCNC(=O)c1cc(-c2ccccc2)c(N2CCCCC2)s1	19%	17%	-22%	-10	1%
Cc1ccccc1NC(=O)Cc1nc(COC(=O)c2cc(Br)ccc2O)cs1	-6%	16µM*	x	8	x
Clc1ccccc1-c1nccc(NCc2cccs2)n1	x	x	u	x	-11%
Cc1cc(C(=O)CSc2nn3c(=O)c(C(C)(C)C)nnc3s2)c(C)n1-c1ccc(F)cc1	-3%	2%	u	8	2%
Cc1ccc2c(c1)c1c3n2CCN(CC(N)=O)C3CCC1 (stereo not given)	u	u	29%	-2	-4%
Cc1ccc(S(=O)(=O)CCC(=O)NCc2ccc(Cl)cc2)cc1	x	-5%	-5%	6	-1%
COc1cccc(-c2csc(N3CCN(C(=O)C4CCCCC4)CC3)n2)c1	4%	15µM*	u	-73*	8%
COc1ccc(-c2cc(-c3ccc(Cl)cc3)n[nH]2)c(O)c1	26%	24%	8.9µM*	u	u
Cc1cc(=O)[nH]c(/N=C(\N)Nc2ccc3c(c2)OCCO3)n1	-7%	-20%	2%	8	-11%
Oc1ccc(O)cc1	u	u	11µM*	x	u
O=C(Nc1nc2c(F)cc(F)cc2s1)c1ccco1	-4%	u	-38%	0	u
CCN1C(=O)c2cccc3c(S(=O)(=O)Nc4ncccc4C)ccc1c23	-6%	-1%	2%	15	-4%
COc1ccc(-c2nc3c(Cl)cc(C(F)(F)F)cn3c2Cc2ccc(C)cc2)cc1OC	x	x	x	6	x
O=C(Nc1ccc(Cl)cc1)c1cc(Br)ccc1OCC(=O)N1CCOCC1	u	u	13%	-92*	-14%
COCCN(C(=S)Nc1ccc(OC)cc1)C(C)c1cccs1 (stereo not given)	-2%	u	13µM*	-4	u
Cc1ccc(N2C(=O)C(Cl)=C(N3CCOCC3)C2=O)cc1Cl	1%	u	18%	-70*	u
S=C(Nc1ccc(Cl)c(Cl)c1)NC1CCCCC1	3.3µM*	80%	2.5µM*	-95*	5.6µM*
O=C(C=C1SCCS1)/C=C/c1ccco1	-3%	12%	u	-92*	u
COc1ccc(C(=O)O)cc1NC(=S)NC(=O)/C=C/c1ccc(C(C)C)cc1	1%	u	30%	-66*	-9%
CCOC(=O)Nc1ccc2c(c1)C(=NO)c1ccccc1-2	-1%	u	x	-75*	x
Cc1ccc(C#CC[N+]2(CC#Cc3ccc(C)cc3)CCCCC2)cc1	-2%	-5%	u	-86*	7.1µM*
COc1cccc2sc(N(CCCN(C)C)C(=O)c3ccc(S(=O)(=O)N4CCc5ccccc5C4)cc3)nc12	u	u	-89%	-97*	28µM*
CN(C(=O)c1ccc2c(c1)OCO2)C1CCS(=O)(=O)C1 (stereo not given)	1%	2%	x	6	x
CC(=O)OC[C@@H]1O[C@H](C/C=N\OC[C@@H](O)[C@H]2O[C@H]3OC(C)(C)O[C@H]3[C@@H]2O)C=C[C@@H]1OC(C)=O	x	x	-1%[10 µM]	x	1%[10 µM]
